Test results as given in PubChem BioAssay (NCI).
“And” between values parts separate entries of the source, which are not always exact repeats. Equal values may be shown once. Compounds without any hit were thinned out: in the full panel of roughly 79,000, 15% have a hit. Some compounds were tested as several samples or in several runs, with calls that do not always agree. The source made the active and inactive calls. Rule as the data show it: active = growth inhibition above about 70%; inactive = the rest.

Assays:
[1] = NCI Yeast Anticancer Drug Screen. Data for the rad50 strain (AID 155);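 also: 0% = growth of vehicle-only cultures of the same strain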; settings: S. cerevisiae rad50 strain growth inhibition, stronger effect = higher value
Summary of the method: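 Relative growth inhibition (compound vs vehicle) was measured in yeast with a defined repair-gene alteration.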

[2] = NCI Yeast Anticancer Drug Screen. Data for the mec2-1 strain (AID 157); settings: S. cerevisiae mec2-1 strain, stronger effect = higher value
Summary of the method: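 Strain: mec2-1 (DNA repair/cell cycle alteration). Compound exposure, then growth measured; inhibition expressed relative to vehicle.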

[3] = NCI Yeast Anticancer Drug Screen. Data for the sgs1 mgt1 strain (AID 161);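 also: 0% = growth of cultures given vehicle only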; settings: S. cerevisiae sgs1 mgt1 strain, stronger effect = higher value
Summary of the method: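 Test agents were incubated with a DNA-repair-mutant yeast strain. Growth was then read and compared against vehicle-treated controls.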

[4] = NCI Yeast Anticancer Drug Screen. Data for the cln2 rad14 strain (AID 165);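 also: 0% = growth equal to vehicle treated cultures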; settings: S. cerevisiae cln2 rad14 strain, stronger effect = higher value
Summary of the method: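 Compounds are applied to the cln2 rad14 yeast strain, and growth is then compared with that of vehicle-treated cultures to give inhibition.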

[5] = NCI Yeast Anticancer Drug Screen. Data for the bub3 strain (AID 167); settings: S. cerevisiae bub3 mutant strain, stronger effect = higher value
Summary of the method: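 Screening used yeast with an engineered genetic alteration affecting cell cycle control. Compound-exposed cultures were compared with vehicle cultures, and reduced growth was taken as inhibition.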

[6] = NCI Yeast Anticancer Drug Screen. Data for the mlh1 rad18 strain (AID 175); settings: S. cerevisiae mlh1 rad18 strain growth inhibition, stronger effect = higher value
Summary of the method: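 Read-out is yeast growth inhibition, calculated against vehicle-only controls. The compound was applied to a strain engineered with DNA damage repair alterations.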

[7] = at 5.0 µM (retest, dose inferred, filed as 0.5)
[8] = at 50.0 µM (retest, dose inferred, filed as 5.0)

Measured: growth inhibition

CC(C)Oc1ccc(Nc2ccccc2)cc1
inactive: [1]; [7] -2% | [1]; [8] 61% | [1]; at 50.0 µM -1.65% and 37% | [2]; [7] -9% | [2]; [8] 15% | [2]; at 50.0 µM -2.9% and 50.2% | [3]; [7] -1% | [3]; [8] 43% | [3]; at 50.0 µM -8.3% and 56.8% | [4]; [7] 0% | [4]; [8] -18% | [4]; at 50.0 µM -21.6% and 36.1% | [5]; [7] 42% | [5]; [8] 62% | [5]; at 50.0 µM -16.4% and 33.5% | [6]; [7] -4% | [6]; [8] 20% | [6]; at 50.0 µM -9.65% and 40.1%

Cc1ccc(S(=O)(=O)Nc2cc(S(=O)(=O)O)c(N)c3c2C(=O)c2ccccc2C3=O)cc1
inactive: [1]; [7] 51% | [1]; at 50.0 µM 60.2% | [2]; [7] 47% | [2]; at 50.0 µM 30.4% | [3]; [7] 25% | [3]; [8] 65% | [3]; at 50.0 µM 62.8% | [4]; [7] 43% | [4]; at 50.0 µM 66.2% | [5]; [7] 45% | [5]; at 50.0 µM 60.1% | [6]; [7] 53% | [6]; at 50.0 µM 60.5%
active: [1]; [8] 99% | [2]; [8] 99% | [4]; [8] 89% | [5]; [8] 78% | [6]; [8] 99%

CCCCCCC(C)CC(CCCCCC)NCCOC(=O)c1ccc([N+](=O)[O-])cc1 (centres undefined)
72% (active) and 68% (inactive): [6]; [7]
80% (active) and 42% (inactive): [3]; [7]
active: [1]; [8] 98% and 97% | [1]; at 50.0 µM 98.8% and 99.2% | [2]; [8] 99% | [2]; at 50.0 µM 99.3% and 99.5% | [3]; [8] 99% | [3]; at 50.0 µM 99.2% and 99.5% | [4]; [8] 98% | [4]; at 50.0 µM 98.5% and 99.1% | [5]; [8] 99% and 98% | [5]; at 50.0 µM 98.7% and 99.3% | [6]; [8] 99% and 98% | [6]; at 50.0 µM 99% and 99.5%
inactive: [1]; [7] 34% and 18% | [2]; [7] 40% and 22% | [4]; [7] 14% and 2% | [5]; [7] 19% and 6%

O=C(CCC(=O)OCCOc1ccccc1)OCCOc1ccccc1
inactive: [1]; [7] 10% | [1]; [8] -1% | [1]; at 50.0 µM -3.5% | [2]; [7] -16% | [2]; [8] -13% | [2]; at 50.0 µM -4.7% | [3]; [7] 17% | [3]; [8] 3% | [3]; at 50.0 µM -6.4% | [4]; [7] 7% | [4]; [8] 20% | [4]; at 50.0 µM 21.6% | [5]; [7] 1% | [5]; [8] 7% | [5]; at 50.0 µM -4% | [6]; [7] 6% | [6]; [8] 30% | [6]; at 50.0 µM -1.75%

O=C(O)C#CC(=O)O
76.2% (active) and 1.25% (inactive): [1]; at 50.0 µM
85.7% (active) and -6.9% (inactive): [2]; at 50.0 µM
75.5% (active) and 15.1% (inactive): [6]; at 50.0 µM
76.2% (active) and 12.3% (inactive): [3]; at 50.0 µM
active: [1]; [8] 76%
inactive: [1]; [7] 22% | [2]; [7] 20% | [2]; [8] 20% | [3]; [7] 28% | [3]; [8] 63% | [4]; [7] 31% | [4]; [8] 30% | [4]; at 50.0 µM 17.6% and 1.65% | [5]; [7] 26% | [5]; [8] 38% | [5]; at 50.0 µM 60% and -7.7% | [6]; [7] 35% | [6]; [8] 60%

C=CC(=O)O
inactive: [1]; [7] -2% | [1]; [8] -1% | [1]; at 50.0 µM 9.85% and 32.4% | [2]; [7] -1% | [2]; [8] 0% | [2]; at 50.0 µM 21.9% and -20.6% | [3]; [7] -1% | [3]; [8] 2% | [3]; at 50.0 µM -3.35% and 18.4% | [4]; [7] 0% | [4]; [8] 1% | [4]; at 50.0 µM 20.8% and 9.55% | [5]; [7] 1% | [5]; [8] 3% | [5]; at 50.0 µM 47% and 30.1% | [6]; [7] 1% | [6]; [8] -1% | [6]; at 50.0 µM 47.5% and 39%

O=C(O)CCN1c2ccccc2Sc2ccccc21
inactive: [1]; [7] 1% and -19% | [1]; [8] 31% and 27% | [1]; at 50.0 µM 35% and 69.4% | [2]; [7] -22% and -12% | [2]; [8] 40% and 48% | [2]; at 50.0 µM 13.3% and 52% | [3]; [7] -5% and -16% | [3]; [8] 46% and 41% | [3]; at 50.0 µM 27.9% and 69.6% | [4]; [7] -8% and 13% | [4]; [8] 58% and 52% | [5]; [7] -15% and -16% | [5]; [8] 51% and 48% | [5]; at 50.0 µM 64.9% and 39.2% | [6]; [7] -7% and -39% | [6]; [8] 56% and 35% | [6]; at 50.0 µM 42.5% and 54.9%
84.3% (active) and 54.4% (inactive): [4]; at 50.0 µM

C=C(C)C(=O)Oc1ccc(N=Nc2ccccc2)ccc1=O
inactive: [1]; [7] 2% | [2]; [7] 5% | [3]; [7] 6% | [4]; [7] 4% | [4]; at 50.0 µM 59.9% | [5]; [7] -2% | [6]; [7] 12%
active: [1]; [8] 89% | [1]; at 50.0 µM 95.3% | [2]; [8] 93% | [2]; at 50.0 µM 81% | [3]; [8] 93% | [3]; at 50.0 µM 93% | [4]; [8] 77% | [5]; [8] 86% | [5]; at 50.0 µM 81.8% | [6]; [8] 96% | [6]; at 50.0 µM 94.5%

COc1nc(NC2OC(CO)C(O)C(O)C2O)c(Cl)c(=O)n1C (centres undefined)
inactive: [1]; [7] 1% | [1]; [8] 5% | [1]; at 50.0 µM 17.7% | [2]; [7] 3% | [2]; [8] 0% | [3]; [7] 2% | [3]; [8] -2% | [4]; [7] 1% | [4]; [8] 3% | [4]; at 50.0 µM 69.3% | [5]; [7] -1% | [5]; [8] -2% | [6]; [7] -1% | [6]; [8] -3%
active: [2]; at 50.0 µM 74.5% | [3]; at 50.0 µM 87.3% | [5]; at 50.0 µM 71.2% | [6]; at 50.0 µM 88.9%

Oc1cc2c3c(c1)c1cc4c(cc1c[n+]3CC2)OCO4
85% (active) and 63% (inactive): [3]; [8]
72% (active) and 56% (inactive): [1]; [8]
inactive: [1]; [7] 42% and 11% | [1]; at 50.0 µM -22.4% and 52% | [2]; [7] 36% and 10% | [2]; [8] 57% and 41% | [2]; at 50.0 µM -44.9% and 33.4% | [3]; [7] 64% and 33% | [3]; at 50.0 µM -5.25% and 50.9% | [4]; [7] 59% and 28% | [4]; at 50.0 µM 0.95% and 43.3% | [5]; [7] 63% and 23% | [5]; at 50.0 µM -36.8% and 31.2% | [6]; [7] 30% and 7% | [6]; [8] 65% and 57% | [6]; at 50.0 µM -30.6% and 53%
84% (active) and 60% (inactive): [5]; [8]
74% (active) and 39% (inactive): [4]; [8]

O=S(c1cc(Cl)cc(Cl)c1O)c1cc(Cl)cc(Cl)c1O
active: [1]; [8] 99% | [1]; at 50.0 µM 99.2% | [2]; [8] 100% | [2]; at 50.0 µM 99.5% | [3]; [8] 100% | [3]; at 50.0 µM 98% | [4]; [8] 99% | [4]; at 50.0 µM 99.5% | [5]; [8] 100% | [5]; at 50.0 µM 99.5% | [6]; [8] 99% | [6]; at 50.0 µM 99.5%
inactive: [1]; [7] 66% | [2]; [7] 39% | [3]; [7] 39% | [4]; [7] 40% | [5]; [7] 56% | [6]; [7] 44%

Nc1c2ccccc2nc2ccccc12
73% (active) and 68% (inactive): [3]; [8]
54.5% (inactive) and 79% (active): [4]; at 50.0 µM
66% (inactive) and 70% (active): [2]; [8]
active: [1]; [8] 92% and 90% | [1]; at 50.0 µM 94.5% and 92.5% | [3]; at 50.0 µM 75.8% and 74% | [5]; [8] 79% and 73% | [6]; [8] 86% | [6]; at 50.0 µM 90.6% and 88.5%
63.6% (inactive) and 75.5% (active): [5]; at 50.0 µM
inactive: [1]; [7] 51% and 41% | [2]; [7] 18% and 19% | [2]; at 50.0 µM 60.8% and 60.3% | [3]; [7] 20% and 18% | [4]; [7] 25% | [4]; [8] 51% and 65% | [5]; [7] 5% and -1% | [6]; [7] 21% and 25%

CCCC(O)c1ccc(C)cc1 (centres undefined)
inactive: [1]; [7] 11% and 1% | [1]; [8] 20% and 2% | [1]; at 50.0 µM 12.8% and -26.4% | [2]; [7] 4% and 3% | [2]; [8] 21% and -2% | [2]; at 50.0 µM 33.5% and -6.65% | [3]; [7] 5% and 0% | [3]; [8] 33% and -1% | [3]; at 50.0 µM 0.4% and 15.7% | [4]; [7] 5% and -1% | [4]; [8] 10% and 0% | [4]; at 50.0 µM -43.6% and 18.9% | [5]; [7] -2% and -3% | [5]; at 50.0 µM -6.05% and 14.9% | [6]; [7] 7% and 5% | [6]; [8] 21% and 7% | [6]; at 50.0 µM 6.2% and -10.3%
98% (active) and -10% (inactive): [5]; [8]
